This is one part of a sample in which the strongest signals are shown more often than they occur.
How the values were obtained:
Assay in all cases: glycan array binding signal (z-score within array); higher = stronger binding
Details in all cases: glycan notation: IUPAC condensed, linker removed; mutation: R144S
[1] = biological target: Fuc(a1-2)Gal(b1-3)GlcNAc(b1-3)[Fuc(a1-3)[Gal(b1-4)]GlcNAc(b1-6)]Gal(b1-4)Glc
In short: (§1)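 Glycan array binding is given as a within-array Z-score, which can be read as non-binding when negative. The arrays, 3228 of them, came from the Consortium for Functional Glycomics database and were retained only where the protein sequence was available. Z-scores were averaged across arrays of the same protein sequence at different concentrations or buffers and across linkers.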

Fuc(a1-2)Gal(b1-4)Glc6S = biological target: Fuc(a1-2)Gal(b1-4)Glc6S
In short: as §1

[2] = biological target: Fuc(a1-2)Gal(b1-4)GlcNAc6S
In short: as §1

[3] = biological target: Fuc(a1-2)Gal(b1-4)[Fuc(a1-3)]GlcNAc(b1-3)Gal(b1-4)[Fuc(a1-3)]GlcNAc
In short: as §1

[4] = biological target: Fuc(a1-2)[Gal(a1-3)]Gal(b1-3)GlcNAc(b1-2)Man(a1-3)[Fuc(a1-2)[Gal(a1-3)]Gal(b1-3)GlcNAc(b1-2)Man(a1-6)]Man(b1-4)GlcNAc(b1-4)GlcNAc
In short: as §1

[5] = biological target: Fuc(a1-2)[Gal(a1-3)]Gal(b1-4)GlcNAc(b1-2)Man(a1-3)[Fuc(a1-2)[Gal(a1-3)]Gal(b1-4)GlcNAc(b1-2)Man(a1-6)]Man(b1-4)GlcNAc(b1-4)GlcNAc
In short: as §1

[6] = biological target: Fuc(a1-2)[GalNAc(a1-3)]Gal(b1-3)GlcNAc(b1-2)Man(a1-3)[Fuc(a1-2)[GalNAc(a1-3)]Gal(b1-3)GlcNAc(b1-2)Man(a1-6)]Man(b1-4)GlcNAc(b1-4)GlcNAc
In short: as §1

[7] = biological target: Fuc(a1-2)[GalNAc(a1-3)]Gal(b1-4)GlcNAc(b1-2)Man(a1-3)[Fuc(a1-2)[GalNAc(a1-3)]Gal(b1-4)GlcNAc(b1-2)Man(a1-6)]Man(b1-4)GlcNAc(b1-4)GlcNAc
In short: as §1

[8] = biological target: Fuc(a1-2)[GalNAc(a1-3)]Gal(b1-4)GlcNAc(b1-3)Gal(b1-4)GlcNAc(b1-3)Gal(b1-4)GlcNAc
In short: as §1

[9] = biological target: Fuc(a1-2)[GalNAc(a1-3)]Gal(b1-4)[Fuc(a1-3)]GlcNAc
In short: as §1

[10] = biological target: Fuc(a1-3)[Gal3S(b1-4)]GlcNAc
In short: as §1

[11] = biological target: Gal(a1-4)Gal(b1-3)GlcNAc(b1-2)Man(a1-3)[Gal(a1-4)Gal(b1-3)GlcNAc(b1-2)Man(a1-6)]Man(b1-4)GlcNAc(b1-4)GlcNAc
In short: as §1

Gal(a1-4)Gal(b1-4)Glc = biological target: Gal(a1-4)Gal(b1-4)Glc
In short: as §1

[12] = biological target: Gal(b1-3)GalNAc(a1-3)[Fuc(a1-2)]Gal(b1-4)GlcNAc
In short: as §1

[13] = biological target: Gal(b1-3)GlcNAc(b1-3)Gal(b1-4)GlcNAc(b1-6)[Gal(b1-3)GlcNAc(b1-3)]Gal(b1-4)Glc
In short: as §1

[14] = biological target: Gal(b1-3)[Fuc(a1-4)]GlcNAc(b1-3)Gal(b1-4)[Fuc(a1-3)]GlcNAc
In short: as §1

[15] = biological target: Gal(b1-3)[Neu5Ac(a2-6)]GalNAc
In short: as §1

[16] = biological target: Gal(b1-4)GalNAc(a1-3)[Fuc(a1-2)]Gal(b1-4)GlcNAc
In short: as §1

[17] = biological target: Gal(b1-4)GlcNAc(b1-3)[Gal(b1-4)GlcNAc(b1-6)]Gal(b1-4)GlcNAc
In short: as §1

Gal3S(b1-4)GlcNAc6S = biological target: Gal3S(b1-4)GlcNAc6S
In short: as §1

GalNAc(a1-3)Gal = biological target: GalNAc(a1-3)Gal
In short: as §1

[18] = biological target: GalNAc(b1-3)Gal(a1-4)Gal(b1-4)GlcNAc(b1-3)Gal(b1-4)Glc
In short: as §1

GalNAc(b1-3)GalNAc = biological target: GalNAc(b1-3)GalNAc
In short: as §1

[19] = biological target: GlcNAc(a1-4)Gal(b1-4)GlcNAc(b1-3)Gal(b1-4)Glc
In short: as §1

[20] = biological target: GlcNAc(b1-2)[GlcNAc(b1-4)]Man(a1-3)[GlcNAc(b1-2)Man(a1-6)]Man(b1-4)GlcNAc(b1-4)GlcNAc
In short: as §1

[21] = biological target: GlcNAc(b1-3)Gal(b1-3)GalNAc
In short: as §1

GlcNAc(b1-3)Gal(b1-4)Glc = biological target: GlcNAc(b1-3)Gal(b1-4)Glc
In short: as §1

[22] = biological target: GlcNAc(b1-3)Gal(b1-4)GlcNAc
In short: as §1

Man(a1-3)[Man(a1-6)]Man = biological target: Man(a1-3)[Man(a1-6)]Man
In short: as §1

[23] = biological target: Neu5Ac(a2-3)Gal(b1-4)GlcNAc6S
In short: as §1

[24] = biological target: Neu5Ac(a2-3)Gal(b1-4)[Fuc(a1-3)]GlcNAc(b1-6)[Neu5Ac(a2-3)Gal(b1-3)]GalNAc
In short: as §1

[25] = biological target: Neu5Ac(a2-3)GalNAc(b1-4)GlcNAc
In short: as §1

Neu5Ac(a2-6)GalNAc = biological target: Neu5Ac(a2-6)GalNAc
In short: as §1

[26] = biological target: Neu5Gc(a2-3)Gal(b1-3)GlcNAc
In short: as §1

[27] = biological target: Neu5Gc(b2-6)Gal(b1-4)GlcNAc
In short: as §1

B1: Gal 3 (Homo sapiens), P17931 (protein)
chain: MADNFSLHDALSGSGNPNPQGWPGAWGNQPAGAGGYPGASYPGAYPGQAPPGAYPGQAPPGAYHGAPGAYPGAPAPGVYPGPPSGPGAYPSSGQPSAPGAYPATGPYGAPAGPLIVPYNLPLPGGVVPRMLITILGTVKPNANSILDFQRGNDVAFHFNPRFNENNRRVIVCNTKLDNNWGREERQSVFPFESGKPFKIQVLVEPDHFKVAVNDAHLLQYNHRVKKLNEISKLGISGDIDLTSASYTMI
- glycan array binding signal (z-score) [1]: 0.343
- glycan array binding signal (z-score) (Fuc(a1-2)Gal(b1-4)Glc6S): -0.313
- glycan array binding signal (z-score) [2]: 0.788
- glycan array binding signal (z-score) [3]: -0.357
- glycan array binding signal (z-score) [4]: 4.81
- glycan array binding signal (z-score) [5]: 5.46
- glycan array binding signal (z-score) [6]: 6.11
- glycan array binding signal (z-score) [7]: 5.95
- glycan array binding signal (z-score) [8]: 4.99
- glycan array binding signal (z-score) [9]: -0.356
- glycan array binding signal (z-score) [10]: -0.359
- glycan array binding signal (z-score) [11]: -0.361
- glycan array binding signal (z-score) (Gal(a1-4)Gal(b1-4)Glc): -0.359
- glycan array binding signal (z-score) [12]: 4.94
- glycan array binding signal (z-score) [13]: 0.34
- glycan array binding signal (z-score) [14]: -0.357
- glycan array binding signal (z-score) [15]: -0.352
- glycan array binding signal (z-score) [16]: 5.09
- glycan array binding signal (z-score) [17]: 1.2
- glycan array binding signal (z-score) (Gal3S(b1-4)GlcNAc6S): -0.288
- glycan array binding signal (z-score) (GalNAc(a1-3)Gal): -0.354
- glycan array binding signal (z-score) [18]: 0.182
- glycan array binding signal (z-score) (GalNAc(b1-3)GalNAc): -0.354
- glycan array binding signal (z-score) [19]: -0.356
- glycan array binding signal (z-score) [20]: -0.341
- glycan array binding signal (z-score) [21]: -0.356
- glycan array binding signal (z-score) (GlcNAc(b1-3)Gal(b1-4)Glc): -0.36
- glycan array binding signal (z-score) [22]: -0.358
- glycan array binding signal (z-score) (Man(a1-3)[Man(a1-6)]Man): -0.354
- glycan array binding signal (z-score) [23]: -0.365
- glycan array binding signal (z-score) [24]: -0.352
- glycan array binding signal (z-score) [25]: -0.363
- glycan array binding signal (z-score) (Neu5Ac(a2-6)GalNAc): -0.364
- glycan array binding signal (z-score) [26]: -0.363
- glycan array binding signal (z-score) [27]: -0.358
